HCMV antiviral: inhibitors of human cytomegalovirus; HFF cells, HCMV-luciferase reporter, 72 h; hits give low values; activity change, negative = inhibition, % at 57.5 µM; 410,000 tested, 4.5% active; AID 1259415; in the data active = activity change below about -60%; inconclusive = no clear call, values can overlap the other calls; inactive = above about -39%
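Compounds were evaluated in HFFs infected with an HCMV luciferase reporter virus (MOI 1 PFU/cell). Luciferase in lysates collected 72 h post infection served as the replication measure.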
Pf growth 96h: inhibits malaria parasite growth, 96 h | P. falciparum luciferase reporter growth, 96 h | Potency, µM (highest dose often 28.7 µM), without a hit: at the highest dose activity change, negative = inhibition, actives largely listed as inhibitors | 320,000 tested, 6.9% active; also: potency is read from the fitted curve at half-maximal effect
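Two parasite generations (96 h, 37 C, 5% CO2) of compound exposure in infected erythrocytes (0.05% parasitemia, 2% hematocrit). Luciferase-reporter P. falciparum; decreased luminescence indicates inhibited growth, aimed at apicoplast-acting delayed death.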
Pf growth 48h: P. falciparum growth inhibition at 48 hours (one generation); P. falciparum luciferase growth in erythrocytes, 48 h; 310,000 tested, 5.9% active; Potency, µM (doses to about 28.7 µM), without a hit: at the highest dose activity change, negative = inhibition, usual class: inhibitors; also: potency is read from the fitted curve at half-maximal effect
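Cell-based growth assay: transgenic P. falciparum expressing firefly luciferase, cultured in red cells within RPMI 1640 containing 0.5% w/v Albumax, 24 mM bicarbonate and gentamycin. A drop in luciferase activity indicates inhibition.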
HCV inh: blocks hepatitis C virus; Huh7.5.1 HCVcc-Cre infection, luciferase reporter, 44 h; Potency, µM (series often up to 41.8 µM), without a hit: top-dose activity change, negative = inhibition, hits mostly inhibitors; 340,000 tested, 3.4% active; AID 651820; also: potency is read from the fitted curve at half-maximal effect
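Antiviral activity was scored by luciferase reporter output from cells infected with HCVcc-Cre (~0.5 moi) in presence of compound, 44 h infection period, cells seeded 1,000/well 4 h prior.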
* marks the source's active call; other numbers are inactive results; i = inactive; ? = inconclusive; / = no result given; [ ] = another dose, or the depositor's remark. Shown are actives, neighbours in structure and some others; about 13% of the full set was active somewhere. Unless noted, calls follow the shape of the dose curve; as a rule, active = well fitted inhibition curve with a large enough effect; inconclusive = small, poorly fitted or top-dose-only effect, or another doubt; inactive = no such curve, though single readings can be large or run the other way. % is scaled to controls: 0 for no effect and ±100 for the full control effect.

SMILES | HCMV antiviral | Pf growth 96h | Pf growth 48h | HCV inh
Cc1ccc(N(CC(=O)NCCc2ccccc2C)S(=O)(=O)N(C)C)cc1 | -13 | / | / | /
CCc1ccc(C(=O)NC(=S)Nc2ccc3c(c2)OCCO3)cc1 | 18 | 8.3µM* | 183% | ?
COc1ccc(OC)c2sc(N(CCN(C)C)C(=O)/C=C/c3cccs3)nc12 | -85* | ? | ? | ?
CC(=O)Nc1ccc(NC(=O)c2cc(CN3CCCC3)on2)cc1 | 20 | / | / | /
COc1ccc(CCN(C)C(=O)Cc2ccc(-c3ccccc3)cc2)cc1OC | -76* | ? | ? | 2.5µM*
Cc1cccc(OCC(=O)Nc2ccc3nc(Nc4cccc(Cl)c4)cc(C)c3c2)c1 | -63* | / | / | /
O=C(NCc1cccnc1)c1cnn2ccccc12 | 9 | 163% | / | 1%
CC(Sc1nnc(-c2cccnc2)n1-c1ccccc1F)C(=O)N1CCCc2ccccc21 (stereo unspecified) | -65* | ? | ? | 6%
CN(CCO)C(=O)c1ccc(-c2nn(C)c(=O)c3ccccc23)cc1 | -25 | 6% | 9% | -7%
COc1cccc(CCNC(=O)c2cnc3sc(N4CCCCCC4)nn3c2=O)c1 | 1 | / | / | /
Cc1cc(O)c(N)c(C)c1Cl | -7 | ? | 3.3µM* | 11%
O=C(COc1ccc(F)cc1)Nc1ccccc1C(=O)OCc1cc(=O)n2ccsc2n1 | 67 | / | / | /
COc1cccc(CN(C)CC(=O)Nc2sc3c(c2C#N)CCC3)c1OC | -38 | -4% | -23% | ?
O=C(CSc1nc2ccc(Nc3nc(N4CCOCC4)nc(N4CCOCC4)n3)cc2s1)N1CCOCC1 | -29 | -7% | -1% | 1%
c1ccc(C(c2nnnn2C2CCCC2)N2CCCCCC2)nc1 (stereo unspecified) | -19 | -3% | / | 8%
O=C(NCC(=O)N1CCN(Cc2ccccc2)CC1)c1ccc(Cl)cc1 | -62* | 38% | 1% | ?
Cc1cc(C)nc(NS(=O)(=O)c2ccc(NC(=O)c3ccc(S(=O)(=O)N4CC(C)OC(C)C4)cc3)cc2)n1 (stereo unspecified) | -6 | ? | ? | 9%
O=C(c1ccccc1)c1ccccc1N/C=C/c1nnnn1-c1ccccc1 | ? | ? | ? | 6.3µM*
COCCCNc1nc2c(-c3ccc(Cl)cc3)nnn2c2ccccc12 | -4 | 12µM* | -1% | 2%[8.37 µM]
O=C1c2ccccc2NC(c2ccc(Cl)cc2Cl)N1Cc1ccccc1 (stereo unspecified) | 5 | ? | / | ?
COc1ccc(C=C(c2nc3ccccc3s2)c2nc3ccccc3s2)cc1O | -83* | ? | ? | ?
Oc1oc(-c2ccccc2)nc1/C=N/c1ccccn1 | -22 | 12µM* | -29% | -1%
FC(F)(F)c1cccc(NC(=S)NC2CCCC2)c1 | -64* | 6% | ? | 9%
CN(Cc1ccccc1)C(=O)c1ccc(NC(=O)Cc2ccc(NC(=O)C3CCCN(C(=O)C4CCCCC4)C3)cc2)cc1 (stereo unspecified) | -36 | / | / | 16%[8.37 µM]
COc1ccc(N2CCN(c3cc(C)c4cccc(C)c4n3)CC2)cc1 | -74* | ? | -18% | -6%
SMILES | HCMV antiviral | Pf growth 96h | Pf growth 48h | HCV inh
COc1cc(C(=O)NC(=S)Nc2ccc(Cc3ccncc3)cc2)cc(OC)c1OC | -24 | 40% | 10µM* | ?
C=Cc1ccc(Cn2ccn(-c3ccc(F)c(F)c3)c(=O)c2=O)cc1 | -20 | / | / | /
COc1ccc(NC(=O)N2CCN3CCCCC3C2)cc1OC (stereo unspecified) | -31 | / | / | /
CC[C@]12CCCN3CCc4c(n(c5ccccc45)C(=O)C1)[C@@H]32 | 47 | ? | ? | 6.3µM*
COc1ccc(Cn2nnnc2CN2CCOCC2)cc1 | 30 | 13µM* | -4% | 9%
COc1ccc(S(=O)(=O)N2CCC(c3nnnn3-c3ccccc3)CC2)cc1OC | -39 | / | / | /
Cc1cccc2sc(N(CCCN(C)C)C(=O)c3cc4ccccc4oc3=O)nc12 | ? | ? | -21% | ?
COc1ccc2c(C#N)c3ccccn3c2c1 | ? | -16% | 20% | 3.2µM*
Cc1c(C(=O)N(Cc2ccc(Cl)cc2)CC2CCCO2)oc2ccc(F)cc12 (stereo unspecified) | 13 | / | / | /
CC(C)c1ccc(N=c2c([N+](=O)[O-])nn(-c3ccc4c(c3)OCCO4)n2O)cc1 | -1 | ? | 10µM* | -18%
CC(C)NC(=O)[C@H](CSCc1ccccc1)N1Cc2ccccc2C1=O | 5 | -2% | 5% | 16%
O=C(CN1C(=O)COc2ccccc21)NCCc1ccc(Cl)cc1 | -38 | / | / | /
CCc1ccc(S(=O)(=O)c2nnn3c2nc(N(CC)Cc2ccccc2)c2cc(Cl)ccc23)cc1 | 21 | / | / | /
Cc1c(Cl)cccc1NC(=O)N1CCCN(c2nc(-c3ccccc3)ns2)CC1 | -70* | ? | -29% | ?
O=C(c1ccco1)N1CCN(CC(O)COc2ccc3oc4ccccc4c3c2)CC1 (stereo unspecified) | ? | 32% | 35% | 13µM*
CCN(CC)CCCNC(=O)Cn1nc(N2CCN(c3ccccc3OC)CC2)ccc1=O | -3 | / | / | /
CN(C)CCN(C(=O)/C=C/c1cccs1)c1nc2c(F)cc(F)cc2s1 | ? | ? | 12µM* | ?
O=S(=O)(Nc1cccc(F)c1)c1ccc2[nH]c3c(c2c1)CCCCC3 | 22 | / | / | /
C=CCc1ccc(OCCCN2CCCC(C)C2)c(OC)c1 (stereo unspecified) | 32 | 25% | / | 25µM*
O=C(CCS(=O)(=O)c1cc(Br)cc2c1N(C(=O)C1CC1)CC2)N1CCN(c2cccc(Cl)c2)CC1 | 5 | / | / | /
O=C(c1csc(Nc2ccccc2Cl)n1)N1CCCC1 | -93* | 2.3µM* | 21% | -1%
Cc1c(C(=O)O)oc2ccc3c(c12)C(O)CC(C)(C)O3 (stereo unspecified) | -4 | 4.7µM* | -9% | 16%
O=C(O)CCC(=O)Nc1sc2c(c1C(=O)Nc1ccccc1)CCCCC2 | 95 | 2.3µM* | 10% | -11%
O=C(Nc1ccc(Cl)cc1)Nc1ccccc1CC[N+](=O)[O-] | 14 | ? | 12µM* | ?
O=[N+]([O-])c1cccnc1N1CCN(c2ccccc2F)CC1 | -61* | 37% | i | 15%

Screens as filed in PubChem BioAssay.
